Assay results from PubChem BioAssay AID1851 (National Center for Advancing Translational Sciences (NCATS), 2009).
In all, about 16,000 compounds went through this assay and about 4,000 (25%) were called active. Roughly 26% stayed inconclusive and do not appear here. Calls follow the shape of the dose curve; as a rule, active = well fitted curve in the direction sought with a large enough effect; inconclusive = small, poorly fitted or top-dose-only effect, or effect the other way; inactive = no such curve, though single readings can be large or run the other way. A selection follows.

Target: Cytochrome P450 2C9 (Homo sapiens) (UniProt P11712)
Sequence (P11712 whole entry, looked up): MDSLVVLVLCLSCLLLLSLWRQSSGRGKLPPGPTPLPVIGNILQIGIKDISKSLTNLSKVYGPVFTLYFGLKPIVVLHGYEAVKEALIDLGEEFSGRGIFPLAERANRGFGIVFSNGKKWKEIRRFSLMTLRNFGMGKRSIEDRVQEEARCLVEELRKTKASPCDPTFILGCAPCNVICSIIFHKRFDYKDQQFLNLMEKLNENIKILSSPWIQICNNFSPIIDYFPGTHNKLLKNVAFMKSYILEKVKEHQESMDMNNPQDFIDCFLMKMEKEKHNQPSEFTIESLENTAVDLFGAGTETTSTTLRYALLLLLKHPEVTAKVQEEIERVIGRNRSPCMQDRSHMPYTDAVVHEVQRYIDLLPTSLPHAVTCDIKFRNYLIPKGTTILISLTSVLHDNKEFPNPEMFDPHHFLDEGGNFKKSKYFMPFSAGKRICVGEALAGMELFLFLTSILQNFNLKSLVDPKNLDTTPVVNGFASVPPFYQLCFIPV
Test: Cytochrome panel assay with activity outcomes
Conditions: recombinant CYP, pro-luciferin dealkylation, luminescence, p450-cyp2c9; series mostly up to 57.1 µM; activity, negative = inhibition: at the top concentration
% is scaled to controls: 0 for no effect and ±100 for the full control effect.

SMILES | activity, negative = inhibition | AC50
Cn1c(=O)[nH]c2ncn(C)c2c1=O | 4.36% (inactive) | –
O=C(c1cccc(F)c1)N1CCC[C@@]2(CCN(C(c3ccccc3)c3ccccc3)C2)C1 | – | inactive
N#CCSc1ncnc2c1cnn2CCO | -20.7% (inactive) | –
O=S(=O)(c1ccccc1)N1CCC2(CC1)CN(c1ncccn1)C2 | 6.14% (inactive) | –
c1ccc(-c2nc(CSc3n[nH]c(-c4cccs4)n3)cs2)cc1 | – | 20 µM (active)
COC(=O)[C@@]1(Cc2ccccc2)[C@H]2c3cc(C(=O)N4CCCC4)n(Cc4ccsc4Br)c3C[C@H]2CN1C(=O)c1ccccc1 | – | 2 µM (active)
CCN(C(=O)COc1cc(=O)n(C)c2ccccc12)c1cccc(Cl)c1 | – | 7.94 µM (active)
O=C(OCC(=O)c1cccs1)c1cccc(C(=O)OCC(=O)c2cccs2)n1 | – | 8.91 µM (active)
S=C(Nc1ccccc1)Nc1ccccc1C#Cc1ccccc1 | – | 3.98 µM (active)
CN(CCC(=O)O)S(=O)(=O)c1ccccc1 | 22.4% [at 11.4 µM] (inactive) | –
COc1ccc(Cc2ccccc2C(=O)O)c2ccccc12 | – | 3.98 µM (active)
C=C(NC(=O)C(=C)NC(=O)c1csc(C2=N[C@@H]3c4csc(n4)[C@@H]4NC(=O)c5csc(n5)[C@@H]([C@](C)(O)[C@H](C)O)NC(=O)[C@@H]5CSC(=N5)/C(=C/C)NC(=O)[C@@H]([C@H](C)O)NC(=O)c5csc(n5)[C@]3(CC2)NC(=O)[C@@H](C)NC(=O)C(=C)NC(=O)[C@@H](C)NC(=O)[C@@H]([C@@H](C)CC)N[C@H]2C=Cc3c([C@H](C)O)cc(nc3[C@@H]2O)C(=O)O[C@H]4C)n1)C(N)=O | -19.2% [at 25.6 µM] (inactive) | –
CNc1ccnc(-c2ccccc2OC)n1 | -17.5% [at 2.29 µM] (inactive) | –
Cc1c(Br)c([N+](=O)[O-])nn1C(C)C(=O)Nc1nccs1 (centres undefined) | – | 3.55 µM (active)
CCN1C(=O)[C@H]2[C@H]3[C@H](O)[C@H](O)C/C(=N/OC[C@@H](C)[C@H](OCc4ccccc4)C(C)C)[C@@H]3CC[C@@H]2C1=O | 19.1% [at 11.4 µM] (inactive) | –
ON(CCc1ccccn1)Cc1ccccc1 | -2.37% [at 11.4 µM] (inactive) | –
CN[C@@H](c1ccncc1)[C@@H](NC)c1ccncc1 | -8.04% [at 11.4 µM] (inactive) | –
CC(C)=C[C@H]1[C@@H](C(=O)Oc2ccccc2C(C)C)C1(C)C | -15.1% [at 11.4 µM] (inactive) | –
OC(COCc1ccccc1)Cn1cnc2ccccc21 (centres undefined) | – | 12.6 µM (active)
CN(C)C(=O)c1ccc(-c2cc(N(C)Cc3ccco3)ncn2)cc1 | 0.869% [at 2.29 µM] (inactive) | –
COc1ccc(NC(=O)CSc2nc(-c3ccc(C)cc3)cc(C(F)(F)F)c2C#N)cc1 | – | 0.794 µM (active)
O=C(c1cnccn1)N1CCC2(CC1)CN(c1cccc(-c3ccccc3)c1)C2 | -12.8% (inactive) | –
Nc1ncnc2c1ncn2CCCCC(=O)O | 9.41% [at 11.4 µM] (inactive) | –
CC(C)n1c(=O)c2c(O)cc(=O)oc2c2ccccc21 | -4.52% (inactive) | –

SMILES | activity, negative = inhibition | AC50
O=C(CN1C(=O)c2ccccc2C1=O)NC1(C(=O)O)CCCC1 | 4.07% [at 11.4 µM] (inactive) | –
Cc1cc(C(F)F)n2ncc(C(=O)NCc3ccccc3C(F)(F)F)c2n1 | -63.8% (inactive) | –
CCSc1ncc(/C=N/Nc2ccc(F)cc2)n1C | – | 12.6 µM (active)
CO[C@H]1COC(=O)C/C=C\[C@H](C)COC(=O)[C@@H](OCc2ccccc2)/C=C\[C@@H]1C | -4.97% [at 11.4 µM] (inactive) | –
CCOC(=O)N/N=C/c1ccc(F)cc1 | -11% (inactive) | –
CC(C/C=N/NC(=O)COc1cc(Cl)ccc1Cl)c1ccccc1 (centres undefined) | – | 10 µM (active)
CC(=O)N1CCC[C@@]2(CCN(Cc3nccs3)C2)C1 | 1.75% (inactive) | –
COc1cccc(-c2cncnc2NCCN2CCOCC2)c1 | 1.81% [at 2.29 µM] (inactive) | –
O=C(CSc1ccccn1)Nc1nc2ccc(Br)cc2s1 | – | 7.08 µM (active)
CNc1ncnc2ccc(-c3cccc(NS(C)(=O)=O)c3)cc12 | -18.3% [at 2.29 µM] (inactive) | –
COC(=O)c1nn(-c2ccc(OC)cc2)c(=O)cc1Oc1cccc(Cl)c1 | -7.52% (inactive) | –
CCC/C=C(\CCC)C(NC(=O)Cc1ccccc1)c1ccc(C(=O)OC)cc1 (centres undefined) | – | 10 µM (active)
Cc1ccc(CNC(=O)CCc2c(C)nc3ncnn3c2C)cc1 | 0.499% (inactive) | –
O=C(NC1CCCCCC1)c1cccs1 | -4.04% (inactive) | –
COCCNc1nc(-c2ccc(N(C)C)cc2)nc2ccccc12 | 8.62% [at 2.29 µM] (inactive) | –
Oc1cc2c(c(Cl)c1O)CCNC[C@H]2c1ccccc1 | – | inactive
COC(=O)c1sc2ccccc2c1-n1cccc1C(=O)C(=O)Nc1ccc(Cl)cc1 | – | 0.1 µM (active)
CCOC(=O)C1CCCN(C(=O)CSCc2ccccc2)C1 (centres undefined) | – | 10 µM (active)
C[C@H]1COC(=O)[C@H]2CCCN2C(=O)[C@@H](C)COC(=O)[C@H](Cc2ccccc2)NC1=O | 13.4% [at 11.4 µM] (inactive) | –
CCCNC(=O)CSc1nc(-c2cccs2)cc(C(F)(F)F)n1 | – | 2.82 µM (active)
COc1ccc(C(=O)N2CC3(CC(c4ccc(Cl)cc4)=NO3)C[C@H]2C(=O)NCC(N)=O)cc1 (some centres undefined) | 18.7% (inactive) | –
O=C(Nc1ccccc1)N1CCCC2(CCN(C(=O)c3cnccn3)CC2)C1 | -14.6% (inactive) | –
Cc1ccc(CSc2nnc3c(n2)OC2(Nc4ccccc4-3)C(=O)Nc3ccc(F)cc32)cc1 (centres undefined) | – | 8.91 µM (active)
CN(Cc1ccco1)c1nc(-c2ccoc2)nc2ccccc12 | -3.83% [at 2.29 µM] (inactive) | –

SMILES | activity, negative = inhibition | AC50
Clc1ccccc1-c1nc(N/N=C/c2cccnc2)c2ccccc2n1 | – | 2.24 µM (active)
CC(C)c1ccc(OCc2ccc(C(=O)N3CCN(c4ccccn4)CC3)cc2)cc1 | – | 3.16 µM (active)
COCCn1c(=O)c(-c2ccc(OC)cc2)nc2cnc(Oc3cccc(Cl)c3)nc21 | – | 0.631 µM (active)
Cn1cnc([N+](=O)[O-])c1SCC(=O)O | 4.52% [at 11.4 µM] (inactive) | –
Cc1ccc(C)c(N/C(N)=N/c2nc(C)cc(C)n2)c1 | -4.26% (inactive) | –
Cc1nnc(SCC(=O)N2CC(=O)Nc3ccccc32)n1Cc1ccccc1 | -9.86% (inactive) | –
C(/C=C\c1ccccc1)=Nc1ccc2c(c1)Cc1ccccc1-2 | -24.1% [at 11.4 µM] (inactive) | –
c1ccc2c(CC3NCCN3)cccc2c1 | -9.35% [at 11.4 µM] (inactive) | –
C[C@@H](CSC(=N)N)C(N)=O | -9.17% [at 11.4 µM] (inactive) | –
Cc1cccc(CNc2cc(-c3c(C)noc3C)ncn2)c1 | -2.84% [at 2.29 µM] (inactive) | –
CC(C)CNC(=S)N1CCN(C)CC1 | -15.7% (inactive) | –
CS(=O)(=O)Nc1cccc(-c2ccc3ncnc(NCc4cccnc4)c3c2)c1 | -11.8% [at 2.29 µM] (inactive) | –
CCC/C=C(\CCC)C(NC(=O)c1ccc(C(=O)OC)cc1)c1ccc(C(=O)OC)cc1 (centres undefined) | – | 2 µM (active)
Cc1ccc(N(C(C)C(=O)Nc2cc(Cl)ccc2Oc2ccccc2)S(C)(=O)=O)cc1 (centres undefined) | – | 6.31 µM (active)
Cc1ccc(CS(=O)(=O)CCC(=O)NCCN2CCCC2)cc1 | 9.44% (inactive) | –
COc1cccc(Nc2ncc3nc(C)c(=O)n(C)c3n2)c1 | -11.4% (inactive) | –
CN1C(=O)/C(=C\c2ccccc2)Sc2ccc(C(=O)N3CCN(c4ccccn4)CC3)cc21 | – | 11.2 µM (active)
COc1cccc(=O)c2c(C)n(-c3cc(C)cc(C)c3)c(C)c12 | – | 3.98 µM (active)
Cc1cc(C)c2c(SCc3ccc(Cl)cc3Cl)nc(N)nc2n1 | -3.34% [at 11.4 µM] (inactive) | –
O=C1c2ccccc2CCC12N=NCC2c1ccc(Cl)cc1 (centres undefined) | – | 14.1 µM (active)
CNc1ncnc2ccc(-c3ccccc3OC)cc12 | 2.7% [at 2.29 µM] (inactive) | –
Cc1noc(C)c1C(=O)N1CCC2(CC1)CN(c1ncccn1)C2 | 0.629% (inactive) | –
C[C@H]1C[C@H]2[C@H]3CCC4=CC(=O)C=C[C@@]4(C)[C@]3(F)[C@H](O)C[C@]2(C)[C@@]1(O)C(=O)COP(=O)(O)O | 23.1% [at 11.4 µM] (inactive) | –
CC(C)COc1ccc(C(=O)Nc2scc(-c3ccc(Cl)cc3Cl)c2C(N)=O)cc1 | – | 1.78 µM (active)

SMILES | activity, negative = inhibition | AC50
COCOc1cc(OC)ccc1C(=O)/C=C\c1ccc2c(c1)OCO2 | – | 2.51 µM (active)
c1csc(CNc2nc(-c3ccoc3)nc3ccccc23)c1 | -11.2% [at 2.29 µM] (inactive) | –
CC(=O)/C(=N\N=C(N)N)c1ccccc1 | 11.7% [at 11.4 µM] (inactive) | –
Cc1cc(C)cc(-n2c(O)c(C=NC3CCS(=O)(=O)C3)c3ccccc3c2=O)c1 (centres undefined) | – | 4.47 µM (active)
CCOc1ccc(NC(=O)C(=O)NCC2CCCN2CC)cc1 (centres undefined) | -22.5% (inactive) | –
COc1ccc(-c2cc(C(=O)O)c3c(C)nn(-c4ccccn4)c3n2)cc1 | 1.9% (inactive) | –
COc1ccc(/C=N\NC(=O)O)cc1 | -7.71% [at 11.4 µM] (inactive) | –
CCOC(=O)C1=NNC2(c3ccc(Cl)cc3)C(=O)N(c3cc(C)cc(C)c3)C(=O)C12 (centres undefined) | – | 3.55 µM (active)
CC[C@]1(O)C[C@@H]2CN(CCc3c([nH]c4ccccc34)[C@](C(=O)OC)(c3cc4c(cc3OC)N(C=O)[C@H]3[C@@](O)(C(=O)OC)[C@H](C(=O)OC)[C@@]5(CC)C=CCN6CC[C@]43[C@H]65)C2)C1 | -28.6% (inactive) | –
COc1ccc(-c2cc(C(=O)Nc3nc4c(C)cccc4s3)c3ccccc3n2)cc1OC | – | 2.51 µM (active)
O=c1[nH]c(=S)c2[nH]c(=O)n(-c3ccccc3)c2[nH]1 | -16.7% [at 11.4 µM] (inactive) | –
O=C(NNC(=S)Nc1ccccc1)C1CC1 | -20.4% (inactive) | –
Cc1cccc(N/C(N)=N/c2nc(C)cc(C)n2)c1 | -1.74% (inactive) | –
C=CCn1c(COc2ccccc2)nnc1SCC(=O)N/N=C/c1ccc(C)cc1 | – | 11.2 µM (active)
C[C@@H](C(=O)NCCc1c[nH]c2ccccc12)[C@H]1C[C@]1(C)[C@H](NC(=O)OCc1ccccc1)c1ccccc1 | – | 0.631 µM (active)
O=[N+]([O-])c1cccc2c(Br)[nH]nc12 | 28.7% (inactive) | –
CCc1nnc(NC(=O)c2cc(-c3ccccc3)nn2-c2ccccc2)s1 | – | 8.91 µM (active)
CCOC(=O)c1ccccc1NC(=O)/C(C)=C/C(=O)O | -17% (inactive) | –
C[C@@H](CCCCC(=O)Nc1ccc(C(F)(F)F)cc1)NCCc1cnc[nH]1 | – | 7.94 µM (active)
Cn1c(=O)cc(SCC(=O)NCCCN2CCOCC2)c2ccc(Cl)cc21 | -20.1% (inactive) | –
CCC(CC)C(=O)Nc1c2c(nn1-c1ccc(OC)cc1)CS(=O)(=O)C2 | – | 7.94 µM (active)
COc1ccccc1CCn1c(=O)c(-c2ccccc2)nc2cncnc21 | – | 5.01 µM (active)
